An excerpt weighted towards active compounds, which were near 3.8% of everything screened.
Candida biofilm: kills Candida albicans biofilms | C. albicans biofilm + clotrimazole, Alamar Blue | inhibition, % at 6 µM | 0.14% of 85,000 active | AID 834;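 active means inhibition above 20%; inactive means inhibition below 20%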;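 further: preformed 24 hr biofilms exposed to compound for 48 hr; 0% = biofilm without compound and 100% = blank killed by clotrimazole plus chlorhexidine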
ERa SRC1 pot: ER-alpha (human) coactivator binding potentiation; 1.3% of 86,000 active; TR-FRET ERalpha-LBD/SRC-Cy5 coactivator binding, 2 h; 100 = basal binding, no effect; coactivator binding (% of control), % at 25.6 µM; in the data active means activity above about 200%;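 further: binding measured in presence of low estradiol as agonist stimulus; 0% = peptide alone without receptor and 100% = receptor with peptide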
Target sequence (P03372 whole entry, looked up, the tested form may be a part): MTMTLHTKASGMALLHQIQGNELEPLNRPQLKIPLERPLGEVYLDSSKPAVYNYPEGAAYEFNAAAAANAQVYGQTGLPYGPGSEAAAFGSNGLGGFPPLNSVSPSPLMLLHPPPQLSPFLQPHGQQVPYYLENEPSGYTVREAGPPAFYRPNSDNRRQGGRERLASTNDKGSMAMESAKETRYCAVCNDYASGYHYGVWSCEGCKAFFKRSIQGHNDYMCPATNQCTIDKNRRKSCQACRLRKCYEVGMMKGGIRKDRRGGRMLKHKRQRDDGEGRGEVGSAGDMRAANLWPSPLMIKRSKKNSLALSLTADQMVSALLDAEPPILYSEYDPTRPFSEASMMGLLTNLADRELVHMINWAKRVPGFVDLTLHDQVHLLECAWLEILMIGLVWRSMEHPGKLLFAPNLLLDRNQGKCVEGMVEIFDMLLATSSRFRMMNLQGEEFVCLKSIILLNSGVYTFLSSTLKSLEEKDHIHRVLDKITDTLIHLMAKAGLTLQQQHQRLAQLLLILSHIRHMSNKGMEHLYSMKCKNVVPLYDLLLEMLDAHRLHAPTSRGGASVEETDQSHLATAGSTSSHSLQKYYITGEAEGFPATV
Smad3 FoxH1 inh: inhibitors of human Smad3 transcription factor binding; inhibition, % at 25 µM; 0.29% of 88,000 active; TR-FRET Smad3/Dy647-FoxH1 peptide binding, europium anti-His; P84022;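 active means compounds that reduce the energy-transfer binding signal between the protein and its labelled peptide by more than half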;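 further: 0% = Smad3 plus labelled peptide maximal FRET and 100% = peptide-only background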
ERb SRC1 inh: blocks coactivator binding to human estrogen receptor beta; inhibition, % at 25.6 µM; TR-FRET ER-beta LBD / SRC1-Cy5 peptide binding; receptor agonist-loaded with 1 µM estradiol; 1.3% of 86,000 active; AID 633; Q92731;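 active means compounds whose percent inhibition of the receptor-coactivator binding signal exceeds about 50% in the single-dose screen, limit read from the data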;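 further: 0% = receptor plus peptide wells without compound and 100% = peptide-only wells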
ERa SRC1 inh: ER-alpha (human) coactivator binding inhibition; P03372; TR-FRET ER-alpha LBD / SRC-1 peptide, estradiol-bound; inhibition, % at 25.6 µM; 1.7% of 86,000 active; in the data active means inhibition above about 50%;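 further: 0% = receptor plus peptide control and 100% = peptide only without receptor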
* hit, by the source's call; i = inactive; · = no result given; [ ] = remark or other dose.

SMILES	Candida biofilm	ERa SRC1 pot	Smad3 FoxH1 inh	ERb SRC1 inh	ERa SRC1 inh
O=C(CSc1ncnc2c1oc1ccccc12)Nc1ccccc1F	4	406*[fluorescence artefact?]	48	55*[fluorescence artefact?]	47
CSc1cccc(NC(=O)CN(Cc2ccc(Cl)cc2)S(C)(=O)=O)c1	3	112	-1	-3	5
CCOc1ccc(-c2nnn(CC(=O)NCc3ccc(F)cc3)n2)cc1OCC	-1	115	2	4	1
C[C@@H]1O[C@H](O)[C@@H](O)[C@H](O)[C@H]1O	·	·	10	·	·
C/C(N)=C(/C#N)C(=O)CSc1nnc(COc2ccccc2Cl)o1	3	77	14	59*	58*
Cc1n[nH]c(C)c1CCc1nc2c3ccccc3nc(SCC(=O)Nc3ccccc3F)n2n1	-2	181	7	59*[fluorescence artefact?]	73*[fluorescence artefact?]
CC(=O)N1CCN(C2=Nc3cccc4cccc2c34)CC1	4	105	-1	-9	-9
Cc1cc(C)c(C(=O)CSc2nnc(-c3ccccc3Br)o2)cc1C	1	273*[fluorescence artefact?]	2	17	4
O=C(Cn1c(=O)oc2ccccc21)Nc1ccc(S(=O)(=O)N2CCCCC2)cc1	9	125	0	27	63*[fluorescence artefact?]
O=C(Nc1ccc(O)cc1)C1CC=CCC1 (centres undefined)	8	18	18	68*	44
NC(=O)c1sc2nc3c(c(-c4ccc(Cl)cc4)c2c1N)CCCC3	3	252*[fluorescence artefact?]	4	21	11
O=C(COc1cccc(Cl)c1)Nc1nc(-c2ccc(S(=O)(=O)N3CCOCC3)cc2)cs1	3	202*	10	7	-1
O=C(c1ccc(-c2nnc(Nc3cccc(Cl)c3)c3ccccc23)cc1)N1C[C@H]2C[C@H](C1)c1cccc(=O)n1C2	11	95	-6	-8	-1
CC1=C(C(=O)OC(C)C)C(c2ccco2)NC(=O)N1 (centres undefined)	3	56	11	55*[fluorescence artefact?]	35
CC(=O)c1cccc(OCCN2C(=O)NC(C)(C)C2=O)c1	7	105	-18	17	16
C[C@H](CN(C)C)C(=O)c1ccccc1C(=O)O	·	·	-6	·	·
CCOC(=O)CSc1nc2cc3c(cc2cc1C#N)OCO3	6	161	15	32	27
Cc1sc2ncnc(Sc3nnnn3-c3ccccc3)c2c1C	4	202*[fluorescence artefact?]	-5	9	18
NC(=O)c1c(NC(=O)COC(=O)CSc2nnc(-c3ccc(Cl)cc3)o2)sc2c1CCC2	9	41	11	46	58*[fluorescence artefact?]
C[N@@+]1(CC[N@+]2(C)CCC[C@@H]2c2cccnc2)CCC[C@@H]1c1cccnc1	·	·	91*	·	·
O=C(Nc1sc2c(c1C(=O)NCc1ccco1)CCCC2)c1ccc2c(c1)OCO2	-3	136	-6	62*[fluorescence artefact?]	14
O=C(Nc1nc2ccccc2[nH]1)C1CC(=O)N(c2ccc3c(c2)OCCO3)C1 (centres undefined)	·	53	-8	43	68*[fluorescence artefact?]
COc1c2c(c3c(c1CCC(=O)O)OC(C)(C)C=C3)OC(C)(C)C=C2	·	·	-6	·	·
COc1ccc(C(c2nnnn2C2CCCC2)N2CCN(C3CCCC3)CC2)cc1OC (centres undefined)	5	123	-6	-4	-9
CCOc1nc(-c2ccc(OC)cc2)ccc1-c1noc(-c2ccncc2)n1	-2	138	9	38	76*
SMILES	Candida biofilm	ERa SRC1 pot	Smad3 FoxH1 inh	ERb SRC1 inh	ERa SRC1 inh
CCOC(=O)C1CCN(c2c(N(C)Cc3ccco3)c(=O)c2=O)CC1	22*	99	4	-9	-5
CC(=O)c1cc2c(cc1NC(=O)C1CC1)OCO2	7	119	13	-20	-20
CC(C)(C)c1ccc(OC(=O)Nc2ccc(O)c(C(=O)O)c2)cc1	·	·	65*	·	·
COCCCNC(=O)c1ccc2c(=O)n(Cc3ccc4c(c3)OCO4)c(=S)[nH]c2c1	14	121	6	47	58*
O=C(CCn1nnc2ccccc21)Nc1nnc(-c2ccccc2F)s1	-1	248*	-11	-1	10
COCC(=O)Nc1cc(C)c2c(=O)oc3ccccc3c2n1	13	73	-5	41	24
COc1ccc(NC(=O)COC(=O)c2ccc(N3CCCC3=O)cc2)cc1OC	11	124	-10	-8	-3
COc1ccc(-c2ccc(C#N)c(SCC(=O)Nc3sc4c(c3C#N)CCC4)n2)cc1	7	159	-2	8	1
CC(C)CC(C(=O)OCC(=O)Nc1ncc(Cl)cc1Cl)N1C(=O)c2ccccc2C1=O (centres undefined)	4	107	-1	28	11
Oc1c(Cl)cc(CN(Cc2cc(Cl)c(O)c(Cl)c2)C2CCCCC2)cc1Cl	·	·	-3	·	·
COc1ccc(/C=C(\C#N)C(N)=O)c(OC)c1	·	·	5	·	·
O=C(O)C[C@H](NC(=O)CP(=O)(O)O)C(=O)O.[NH-][C@@H]1CCCC[C@H]1[NH-].[Pt]	·	·	41	·	·
CN(CC(=O)O/N=C(\N)c1ccc([N+](=O)[O-])cc1)S(=O)(=O)c1ccc2ccccc2c1	1	98	-11	-11	-2

From PubChem
